Screening data as filed in PubChem.
Tau fluor counter: counter-screen for tau fibril formation inhibitors; Potency, µM (highest dose often 57.7 µM), for inactives: top-dose activity change, negative = decrease; AID 1463; hit rate 0.93% among 280,000; tau K18 P301L Alexa594 fluorescence, heparin fibrillization; further: on the % scale 0 is the no-effect control and ±100 the full control effect; nearly all actives have a fitted effect of over 55% in size
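Human tau K18 P301L (15 uM unlabeled, 0.24 uM Alexa 594-labeled) in 100 mM sodium acetate pH 7 with 20 uM heparin, 6 hr at 37 C. ThT 30 uM added, 1 hr ambient; Alexa 594 FP and total fluorescence read at 555/632 nm.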
HTT ATP protect: cytoprotection in Huntington HTT-Q103 PC12 cell model | hit rate 0.14% among 230,000 | Potency, µM (highest dose often 56.4 µM), without a hit: cytoprotection (ATP increase), most hits filed as activators | PC12 HTT-Q103 induced, cytoprotection, ATP luminescence, 40 h | AID 1471; further: % of control where 0% means no effect; nearly all actives have a fitted effect of over 45% in size
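Rat PC12, Q103 Htt exon1-GFP fusion, ecdysone promoter; tebufenozide inducer 100 nM final; compound titration; qHTS, 1500 cells/well; ATPlite luminescent read.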
Tau fibril FP: tau fibrillization inhibition (FP). K18 P301L tau heparin fibrillization, Alexa594 FP, 6 h. Potency, µM (doses to about 57.7 µM), for the others: at the top dose activity, negative = inhibition, usual class: inhibitors. hit rate 0.39% among 280,000; further: on the % scale 0 is the no-effect control and ±100 the full control effect; nearly all actives have a fitted effect of over 55% in size
Target sequence (P10636 561-689 P618L limits assumed): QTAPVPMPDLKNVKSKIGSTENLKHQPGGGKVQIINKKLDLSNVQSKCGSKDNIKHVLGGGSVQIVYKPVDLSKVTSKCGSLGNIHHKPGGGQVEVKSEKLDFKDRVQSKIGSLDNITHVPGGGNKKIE
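Read-out: fluorescence polarization of Alexa 594-labeled tau (0.24 uM), 555 nm excitation, 632 nm emission. Mixtures held 15 uM unlabeled K18 P301L, compound and 20 uM heparin, pH 7 acetate buffer, incubated 6 hr at 37 C.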
HTT aggregate: inhibitors of mutant huntingtin aggregate formation in PC12 cells; PC12 HttQ103-GFP aggregates, Acumen cytometry, 40 h; Potency, µM (highest dose often 46.1 µM), for the others: at the highest dose activity change, negative = inhibition, hits mostly inhibitors; hit rate 1.1% among 220,000; AID 1688; further: on the % scale 0 is the no-effect control and ±100 the full control effect; nearly all actives have a fitted effect of over 60% in size
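Ecdysone-promoter PC12 model expressing HTT exon 1 Q103 fused to GFP, induced by tebufenozide at 100 nM final. Compounds titrated; aggregates sized 1–25 µm scored on a 488 nm laser cytometer.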
Tau fibril ThT: inhibitors of human tau fibril formation, thioflavin T binding; Potency, µM (series often up to 57.4 µM), for inactives: at the highest dose activity, negative = inhibition, most hits filed as inhibitors; AID 1460; recombinant tau K18 P301L (four-repeat tau fragment), heparin-induced fibrillization, ThT fluorescence; hit rate 2.1% among 270,000; further: on the % scale 0 is the no-effect control and ±100 the full control effect; nearly all actives have a fitted effect of over 55% in size
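Recombinant human tau K18 fragment […] carrying P301L, 15 uM unlabeled plus 0.24 uM Alexa 594-labeled, was fibrillized with 20 uM heparin in 100 mM sodium acetate pH 7 for 6 hr at 37 C; 30 uM ThT fluorescence read after 1 hr.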
Starred values were filed as active, the others as inactive; ? = inconclusive; . = no result given; ! = not confirmed by another sample; [ ] = remark or other dose. Shown are actives, neighbours in structure and some others; about 3.7% of the full set was active somewhere. The call rests on the fitted dose curve; in most records, active means well fitted curve in the direction sought with a large enough effect; inconclusive means small, poorly fitted or top-dose-only effect, or another doubt; inactive means no such curve, though single readings can be large; an effect the other way counts as inactive or inconclusive. Potency means the concentration at half of the fitted maximal effect.

SMILES | Tau fluor counter | HTT ATP protect | Tau fibril FP | HTT aggregate | Tau fibril ThT
O=c1c2c3c(sc2nc(NCCO)n1CCc1ccccc1)CCCCC3 | 14.1µM*[quencher] | 13.3%[10 µM] | ? | -16.9% | ?
CN(C)c1cc(Cl)c2nonc2c1N | ? | 11.9%[10 µM] | ? | -9.1%[9.22 µM] | 25.1µM*
COCCCN=C(c1ccco1)n1c(=S)nc(-c2ccco2)n(CCCOC)c1=S | -23.6% | -22.5% | ? | 27.2% | 31.6µM*
CC(=O)OC1CC[C@]2(C)C(CC(OC(C)=O)[C@@]3(C)C4=CC(=O)OC(c5ccoc5)[C@]4(C)CCC23)C1(C)C (stereo partly specified) | -1.0% | -64.1% | -1.5% | . | ?
CC(N)(Cc1ccc(O)c(O)c1)C(=O)O (stereo unspecified) | ? | . | ? | . | 3.98µM*
Cc1ccc(NC(=S)Nc2cccnc2)c(S(=O)(=O)N2CCCCC2)c1 | ? | . | 31.6µM* | -11.4% | 11.3%
N=C(N)SC(c1ccccc1)c1ccccc1 | . | 28.2%[10 µM] | . | . | .
Cc1[nH]c2ccccc2c1/C=N/NC(=O)c1cc(-c2cccs2)[nH]n1 | 12.6µM*[quencher] | 9.4%[10 µM] | ? | -22.9% | 5.62µM*
CCOc1cc(C2C(C(=O)OC)=C(C)NC3=C2C(=O)c2ccccc23)c(Br)cc1OC (stereo unspecified) | 15.8µM*[quencher] | . | 0.3% | . | ?
CCCCc1ccc(/C=C2\C(=O)c3ccccc3C(O)=C2C(=O)OCC)cc1 | ? | 5.5%[10 µM] | ? | 8.4% | 17.8µM*
Cc1[nH]c2ccccc2c1/C=N/Nc1nc(Nc2ccc(F)cc2)nc(N2CCOCC2)n1 | 31.6µM*[quencher] | . | ? | ? | 28.2µM*
Cc1ccc(-c2c(C)n3c4c(=O)n(C)c(=O)n(C)c4nc3n2CCCO)cc1 | -16.2% | . | -7.0% | . | -8.6%
Cc1ccc(-c2cc(-c3ccccc3)c(C#N)c(N)n2)o1 | -12.5% | 12.1%[10 µM] | 4.7% | 25.2% | ?
CC(C)c1ccc(/C=C/C(=O)n2nnc3ccccc32)cc1 | -15.1% | -15.6% | ? | 32.3% | 20µM*
Cc1ccc(-c2csc(N/N=C/C=C/c3ccccc3)n2)cc1 | ? | -4.3% | 14.6% | 2.4% | ?
COc1cc(/C=N/NC(=O)CCn2c3ccccc3c3ccccc32)ccc1O | 25.1µM*[quencher] | -5.2%[10 µM] | 9.6% | ? | ?
Cc1cc(C)c(Nc2nn3c(=O)c4cc5c(cc4nc3s2)OCO5)c(C)c1 | -26.6% | . | ? | . | 28.2µM*
CCCCCCCCn1ccc(=N)cc1 | 0.5% | -64.4%[10 µM] | 4.9% | -44.9%[9.22 µM] | -2.8%
CC(=O)N=Cc1c(C)c(C#N)c(=O)n(C)c1O | -18.7% | -27.5% | -9.5% | -24.9% | ?
O=S(=O)(Nc1ccc(-c2csc(-c3ccccc3)n2)cc1)c1ccc(F)cc1 | ? | 7.7%[10 µM] | 11.2µM* | -32.8% | -8.5%
Cc1ccc(NC(=O)CN2C(=O)S/C(=C/c3ccc(O)c([N+](=O)[O-])c3)C2=O)cc1C | ? | -11.8%[10 µM] | ? | 9.7%[9.22 µM] | 7.94µM*
CCCCC1=CC2=C(c3ccco3)C(=O)C(C)(OC(=O)c3ccc(OC)cc3)C(=O)C2=CN1CC1CC1 (stereo unspecified) | ? | -12.1%[10 µM] | 4.2%[11.6 µM] | -15.6%[9.22 µM] | 15.8µM*!
COc1ccc(N(C(C)C(=O)N/N=C/c2cc(Br)c(C)o2)S(C)(=O)=O)cc1 (stereo unspecified) | -7.6% | 0.891µM* | -6.1% | ? | -1.9%
C=CCn1c(O)c(C2=c3ccccc3=NC2=O)sc1=Nc1ccc(O)cc1 | 12.6µM*[quencher] | 30.3%[10 µM] | ? | 3.2%[9.22 µM] | 12.6µM*
CCN1/C(=C/C=C/C=C/c2sc3ccccc3[n+]2CC)Sc2ccccc21 | 15.8µM*[quencher] | -98.8% | 17.8µM* | 3.98µM* | 3.98µM*
CCc1ccc(NCc2cc3cc4c(cc3n(CC(=O)Nc3ccccc3Cl)c2=O)OCO4)cc1 | ? | . | ? | . | -9.3%
O=C(Nc1cccc([N+](=O)[O-])c1)c1ccncc1 | -5.2% | -7.0%[10 µM] | 4.9% | 5.7% | -3.4%
COc1ccc(N2CCN(C3C(=O)c4ccccc4N3C(C)=O)CC2)cc1 (stereo unspecified) | -17.4% | . | 11.2% | . | -2.7%
COC(=O)c1c(C)sc(-c2c(-c3ccc(F)cc3)[nH]c3[nH]c(=O)[nH]c(=O)c23)c1O | 10µM*[quencher] | . | 5.5% | . | ?
